Screening results deposited in PubChem by National Center for Advancing Translational Sciences (NCATS).
Shown are actives, neighbours in structure and some others; about 2.4% of the full set was active somewhere.
D2 antagonist: antagonizes the human D2 dopamine receptor | P14416 | HEK293 TREx D2 cells, calcium flux, dopamine EC80 | inhibition, % at 10 µM | 340,000 compounds, 2% hits | AID 485344; in the data active = inhibition above about 30%; inactive = below that, where a call was filed; note: 0% is about no effect
Target sequence (P14416 whole entry, looked up): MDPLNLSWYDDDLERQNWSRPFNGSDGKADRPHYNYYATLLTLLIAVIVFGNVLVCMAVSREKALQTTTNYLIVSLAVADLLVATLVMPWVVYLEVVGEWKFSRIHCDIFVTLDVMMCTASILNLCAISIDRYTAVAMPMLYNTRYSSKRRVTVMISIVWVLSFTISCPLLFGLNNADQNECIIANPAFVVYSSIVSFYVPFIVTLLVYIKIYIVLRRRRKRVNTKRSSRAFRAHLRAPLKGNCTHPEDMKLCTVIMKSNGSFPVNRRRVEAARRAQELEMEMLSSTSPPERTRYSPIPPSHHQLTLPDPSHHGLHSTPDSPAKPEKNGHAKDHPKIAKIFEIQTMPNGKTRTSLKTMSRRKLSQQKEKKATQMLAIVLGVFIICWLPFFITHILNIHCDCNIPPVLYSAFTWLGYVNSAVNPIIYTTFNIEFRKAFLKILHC
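Overnight-induced (tetracycline, 30 C) HEK293 T-REx cells carrying force-coupled D2 receive a no-wash calcium dye, then compound, then EC80 dopamine at 180 s; signals are read kinetically throughout.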
D2 ag-1: human D2 receptor agonism in beta-arrestin assay | 360,000 compounds, 0.084% hits | DiscoveRx PathHunter D2 beta-arrestin, luminescence, 90 min; 100% = 57 uM dopamine signal | P14416 | AID 624465 | activation, % (concentration not given with the values); in the data active = activation above about 40%
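Agonist mode: compounds alone added to overnight-plated D2 PathHunter cells for 90 min at 37 C, with 57 uM final dopamine (EC100) defining full response. Beta-arrestin recruitment detected by chemiluminescent reagent, read after 1 h at ambient temperature.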
D2 ag-2: agonists of human D2 dopamine receptor; P14416; HEK293 T-REx D2 cells, calcium flux agonist mode; activation, % at 2 µM; 340,000 compounds, 0.53% hits; AID 485358;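 active = activation over 3 SD above normal in the single-dose calcium agonist read, cut at about 30% in these data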; note: 0% is about no effect
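HEK293 Trex D2 cells, tetracycline-induced, o/n 30 C 5% CO2; no-wash Ca dye, RT 30–90 min; 10-cycle baseline, 23 nl cpd added, kinetic Ca read 180 s; agonist hits = positive Ca response.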
D2 PAM-1: positively modulates the human D2 dopamine receptor allosterically | 340,000 compounds, 0.34% hits | AID 485347 | P14416 | HEK293 T-REx D2, calcium flux, EC20 dopamine potentiation | potentiation, % at 10 µM;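 active = potentiation over 3 SD above the plate norm, cut at about 30% in these data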; note: 0% is about no effect
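Tetracycline-induced Hek293 Trex D2 cells, force-coupled to calcium, loaded with no-wash calcium dye. Compound added with 180 s kinetic read for agonism, then EC20 dopamine and a further 180 s read for potentiation.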
D2 PAM-2: positive allosteric modulators of human D2 dopamine receptor; P14416; DiscoveRx D2 beta-arrestin cells, luminescence, 90 min; 100% = 57 uM dopamine signal; potentiation, % (concentration not given with the values); 360,000 compounds, 0.23% hits; AID 624464; in the data active = potentiation above about 50%
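PathHunter D2 cells, attached overnight at 37 deg C, received compound in DMSO plus dopamine at EC20 (50 nM final) for 90 min at 37 deg C. Beta-arrestin recruitment was read as luminescence after 1 h with detection reagent at ambient temperature.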
* marks the source's active call; other numbers are inactive results; ? = inconclusive; nt = no result shown.

SMILES	D2 antagonist	D2 ag-1	D2 ag-2	D2 PAM-1	D2 PAM-2
Cc1ccnn1CC(=O)N/N=C/c1c[nH]c2ccccc12	-17.7	-2.1	-0.2	-0.8	-2.2
OCC1(Cc2ccccc2)CCN(C2CCN(c3ccccc3F)CC2)CC1	47.2*	1.2	-0.6	-29.6	-15.4
CCSc1oc(-c2ccco2)nc1S(=O)(=O)c1ccc(F)cc1	-7.4	-2.7	-0.5	15.8	-7.4
CCOC(=O)c1ccc(N2C(=O)c3[nH]nc(-c4ccc(OC)cc4)c3C2c2ccc(C)cc2)cc1 (configuration not stated)	nt	nt	-0.1	17.4	nt
O=C(CN1C(=O)NC(Cc2ccccc2)C1=O)Nc1ccc(F)c(Cl)c1 (configuration not stated)	32.7*	4.6	1.2	3.1	-2.2
Cc1cc(C)cc(C(=O)N2CC(=O)Nc3ccccc32)c1	-14.6	0.3	-1.0	11.2	-10.2
CCC(C)Oc1ccc(/C=C/c2[nH]c(=O)[nH]c(=O)c2[N+](=O)[O-])cc1OC (configuration not stated)	-6.5	-4.7	-1.1	34.3*	-3.7
Cc1c(Cl)ccc2c(C(=O)O)cc(-c3ccccc3)nc12	52.0*	-4.9	-2.4	-13.6	-5.5
COc1cc(S(=O)(=O)N2CCCCC2)ccc1NC(=O)c1ccncc1	37.4*	-2.1	-0.1	2.8	-2.0
O=c1cc(CSc2ccc(S(=O)(=O)N3CCCCC3)cn2)nc2sccn12	2.9	-1.9	-1.1	32.6*	-0.3
CC(C)Cc1nnc(NS(=O)(=O)Cc2ccccc2)s1	32.0*	0.3	-0.4	6.2	0.1
COc1ccccc1CN1CC(C(=O)NCCN(C)CCc2ccccc2)CCC1=O (configuration not stated)	24.2	0.5	45.5*	-16.4	-23.7
NC(=O)C1(N2CCCCC2)CCN(CC(=O)Nc2cc(Cl)ccc2Cl)CC1	43.4*	-1.4	0.4	-24.8	-10.6
CCOc1ccc(NC(=O)c2nn(C)c3c2COc2ccccc2-3)cc1	nt	nt	-0.8	-0.8	nt
O=C(COC(=O)CCc1c[nH]c(=O)[nH]1)Nc1cccc(Cl)c1	35.0*	-2.6	2.1	2.9	-6.1
CC(C)C(=O)NC(C)C(c1cccs1)N1CCN(c2ccccc2)CC1 (configuration not stated)	-10.2	0.8	1.2	17.3	-13.3
C=C(C)C(=O)Nc1cccc(C2=NOC3(C2)C[C@@H](C(N)=O)N(C(=O)c2cc([N+](=O)[O-])cc([N+](=O)[O-])c2)C3)c1 (some centres not stated)	-14.3	12.3	-0.2	10.9	84.0*
COC(=O)c1ccc(CNC(=O)C(C)N=C2NS(=O)(=O)c3ccccc32)cc1 (configuration not stated)	44.3*	-2.8	-0.4	-20.7	-38.4
COc1ccc(Nc2nc(C)nc3c2nnn3Cc2ccccc2)cc1OC	12.0	2.1	0.8	34.5*	-0.7
OCC1CCCCN1C(=S)NCc1ccco1 (configuration not stated)	8.4	0.1	0.7	-6.2	?
CN(C)c1ccc(S(=O)(=O)NCC(=O)NCCOc2ccccc2F)cc1[N+](=O)[O-]	-9.4	-2.9	0.8	-2.6	-0.4
O=[N+]([O-])c1cc(-c2ccc(/C=N/c3nc4ccccn4c3-c3ccco3)o2)ccc1Cl	10.3	8.5	0.1	4.4	70.4*
CCOc1ccc(N(CC)S(=O)(=O)N2CCCC(C(=O)Nc3ccc(OC)c(OC)c3)C2)cc1 (configuration not stated)	nt	nt	-1.6	1.1	nt
O=S(=O)([O-])CCC[n+]1c(/C=C\Nc2ccccc2)oc2ccc(-c3ccccc3)cc21	-2.7	nt	52.1*	10.6	nt
Cc1nn(Cc2ccc(Cl)cc2)c(C)c1NC(=O)c1cc(-c2ccco2)on1	-12.2	1.6	-0.1	-3.6	-3.2
SMILES	D2 antagonist	D2 ag-1	D2 ag-2	D2 PAM-1	D2 PAM-2
CCN1CCC[C@H]1CNC(=O)c1c(O)c(Cl)cc(Cl)c1OC	76.0*	-7.2	-2.3	-27.0	-27.0
Cc1ccc(S(=O)(=O)CC(=O)Nc2ncc([N+](=O)[O-])s2)cc1	-15.3	-5.7	-2.6	4.1	-12.2
Cc1ccc(-c2cc(C(=O)Nc3cc(C(=O)O)ccc3C)c3ccccc3n2)cc1	-29.6	-2.3	0.1	31.6*	4.8
O=C(NCc1ccccc1C(F)(F)F)C1CC(c2cc(C(F)(F)F)cc(C(F)(F)F)c2)=NO1 (configuration not stated)	7.7	2.5	0.1	3.3	6.4
CCc1nnc(NC(=O)c2ccc(COc3ccccc3)o2)s1	-12.4	-1.6	-1.0	29.9	-3.3
Cc1cc(NS(=O)(=O)c2ccccc2)c(C)c(Cl)c1O	0.3	10.0	0.3	-2.7	61.3*
OC(CN1CCN(c2cccc(Cl)c2)CC1)c1ccccc1 (configuration not stated)	52.8*	3.4	10.0	-13.3	-28.0
COc1cccc(/C=N/Nc2ccc(C(=O)O)cc2)c1O	0.9	-0.8	-0.4	0.1	78.6*
Cc1cccc2cc(CN(Cc3cccs3)C3(c4nnnn4C4CCCC4)CCCC3)c(=O)[nH]c12	77.5*	-2.4	0.6	7.1	-5.1
O=C(CN1CCN(Cc2ccccc2Cl)C1=O)NC1CCCCCCC1	31.0*	-1.2	-2.2	-0.4	5.3
Cc1cccc(C)c1OCc1n[nH]c(=S)n1-c1ccccc1	-10.7	9.5	0.5	-0.4	-5.9
CCC(=O)Nc1sc2c(c1C(N)=O)CCN(Cc1ccccc1)C2	38.1*	-4.7	54.5*	-3.7	-12.6
CCN(CC)c1ccc(CN(C(=O)c2cccs2)C2CCS(=O)(=O)C2)cc1 (configuration not stated)	30.1*	-4.6	0.1	9.1	-14.3
CCOc1ccc(NC(=O)CSc2nnc(C3CC3)n2C2CC2)cc1	42.8*	-6.6	0.1	3.8	1.8
COc1cc(NC(=O)Cc2c(C(=O)O)c(C)cn2C)cc(OC)c1	nt	nt	0.3	-6.2	nt
O=C(COC(=O)/C=C/c1ccco1)NCc1ccc(Cl)cc1Cl	nt	7.5	nt	nt	0.4
COc1ccccc1NC(=O)Cn1c(=O)n(Cc2cccs2)c(=O)c2cccnc21	nt	nt	0.2	-6.8	nt
C=CCc1cccc(/C=N/NC(=O)CCCNc2ccc(C)cc2)c1O	-18.1	-4.4	-0.8	-14.8	-27.1
CCN(CC)CCNC(=O)C(=O)NCC1OCCN1S(=O)(=O)c1ccc([N+](=O)[O-])cc1 (configuration not stated)	-1.9	8.6	2.4	-12.0	50.2*
CC(=O)c1ccc(NC(=O)c2cc(-c3ccc(C)s3)nc3ccccc23)cc1	nt	nt	0.7	-5.9	nt
Cc1[nH]c2ccc(C(=O)NCCCN3CCCCCC3)cc2c1C	61.7*	1.6	0.6	-13.3	-38.5
